Our source for the outcome and AC50 values is PubChem BioAssay (EPA / NIEHS).

Inconclusive results are not listed. More than one record can exist for a structure, and the calls need not agree. Active and inactive are the calls of the source. The calls were made as follows: active = hit-call score of the fitted dose curve at least 0.9, where 1 is the maximum; inconclusive = response in the unintended direction; inactive = score below 0.9.

The experiment deals with bovine Estrogen Receptor (ER), ESR1 (gene 407238) (UniProt P49884). The experiment is described as follows: NVS_NR_bER: NovaScreen (NVS) Nuclear Receptor Binding Assay for bovine Estrogen Receptor (ER) (AID 2283345).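 Also: actives lower the bound radioligand count which means they displace the ER ligand.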 The method, then: NVS_NR_bER is a biochemical, single-readout assay that uses extracted gene-proteins from Bovine uterine membranes in a tissue-based cell-free assay. Measurements were taken 18 hours after chemical dosing in a 96-well plate.NVS_NR_bER is one of one assay component(s) measured or calculated from the NVS_NR_bER assay. It is designed to make measurements of radioligand binding, a form of binding reporter, as detected with scintillation counting signals by Lysate-based radiodetection technology.Data from the assay component NVS_NR_bER was analyzed into 1 assay endpoint. This assay endpoint, NVS_NR_bER, was analyzed in the positive analysis fitting direction relative to DMSO as the negative control and baseline of activity. Using a type of binding reporter, loss-of-signal activity can be used to understand changes in the binding as they relate to the gene ESR1. Furthermore, this assay endpoint can be referred to as a primary readout, because the performed assay has only produced 1 assay endpoint. To generalize the intended target to other relatable targets, this assay endpoint is annotated to the nuclear receptor intended target family, where the subfamily is steroidal.
Chain of bovine Estrogen Receptor (ER), ESR1 (gene 407238) (P49884 whole entry, looked up): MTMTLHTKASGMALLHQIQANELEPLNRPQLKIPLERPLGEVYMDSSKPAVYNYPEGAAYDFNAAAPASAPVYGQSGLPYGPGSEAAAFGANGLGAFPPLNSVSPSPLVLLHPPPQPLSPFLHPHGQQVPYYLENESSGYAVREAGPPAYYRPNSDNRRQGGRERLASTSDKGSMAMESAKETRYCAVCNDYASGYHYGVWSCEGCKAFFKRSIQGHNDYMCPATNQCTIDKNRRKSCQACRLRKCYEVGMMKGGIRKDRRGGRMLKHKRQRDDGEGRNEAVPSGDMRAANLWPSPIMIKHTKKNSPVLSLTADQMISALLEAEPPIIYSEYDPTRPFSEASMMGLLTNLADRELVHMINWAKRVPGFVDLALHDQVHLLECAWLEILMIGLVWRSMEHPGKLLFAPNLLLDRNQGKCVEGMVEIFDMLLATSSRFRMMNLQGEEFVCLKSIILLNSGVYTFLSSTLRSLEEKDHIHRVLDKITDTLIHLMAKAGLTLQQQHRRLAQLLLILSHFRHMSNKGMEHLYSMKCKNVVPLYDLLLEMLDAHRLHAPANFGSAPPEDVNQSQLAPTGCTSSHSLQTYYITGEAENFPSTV
Binding assays used specific radioligands (tritiated, iodinated) with non-radioactive competitive displacement ligands in agonist or antagonist protocols (as indicated) and various reference compounds and inhibitors to titrate specific binding to receptors and transporters. Most enzyme assays (CYPs, kinases, phosphatases, proteases, HDACs) used recombinant protein and specific substrates (fluorescence mostly, some colorimetric and radioactive) and inhibitors, followed by a biochemical separation of substrate and product. All assays for the biochemical HTS were initially run in duplicate at a single concentration (10 uM for CYP450 assays and 25 uM for all others). […] Each assay was run with positive and negative controls, and concurrent controls on every plate. The follow-up (secondary) screen tested active chemical-pairs in concentration series, as well as a few additional assays not tested in the primary screen, some selected negative inactives, and several cases re-run in the concentration series for confirmatory purposes.
What is called AC50 is the midpoint of the concentration-response curve, whichever way the signal moves. Regarding `C[C@]12C=CC3=C4CCC(=O)C=C4CC[C@H]3[C@@H]1CC[C@@H]2O`, the call was inactive and the half-maximal activity concentration (AC50) was 6.47 µM (active) [middle of 4 runs].

For `Cc1ccc([N+](=O)[O-])cc1`, the compound was called inactive. Still for that read-out and setting: in the case of `Nc1ccc(N=Nc2ccccc2)cc1` it was “inactive”; in that of `Brc1ccc(Oc2ccccc2)cc1`, “inactive”. `CCCCCOC(=O)c1ccccc1C(=O)OCCCCC`: the call was inactive. On the same count and under the same terms, with `[Cl-].[Cl-].[Hg+2]` the entry was “inactive”; with `CCCCCCCCn1sccc1=O`, “inactive”; with `CC(C)COC(=O)c1ccccc1C(=O)OCC(C)C`, “inactive”. Same read-out and setting: with `N#CC(Br)Br` the entry was “inactive”.
